Results reported in PubChem BioAssay (Tox21).
Values joined by “and” are separate entries in the source; they are usually repeats but may differ in a detail not shown here. Equal entries are not always repeated. Inconclusive results are not listed. Active and inactive are the calls of the source. Unless noted, calls follow the shape of the dose curve; as a rule, active = well fitted curve in the direction sought with a large enough effect in the repeat runs; inconclusive = weak or mixed curves; inactive = no such curve, though single readings can be large; an effect the other way counts as inactive or inconclusive.

Key:
[1] = qHTS assay to identify small molecule antagonists of the TGF-beta/Smad signaling pathway - cell viability counter screen (AID 1346824); also: potency is read from the fitted curve at half-maximal effect; nearly all actives have a fitted effect of over 50% in size
Summary of the method: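 SBE-bla HEK 293T cells were plated overnight at 37 C, then given compounds in DMSO plus TGF-beta1 (added as 0.25 ng/mL solution) for 5 hr. After the bla read, CellTiter-Glo was added to the same wells and luminescence read after 30 min at room temperature.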

[2] = qHTS assay to identify small molecule agonists of the TGF-beta/Smad signaling pathway (AID 1346859; active = well fitted activation curve with a large enough effect in the signal ratio in the repeat runs, not every such curve was filed as active; the % refers to the signal ratio; also: series mostly up to about 77 µM; % is scaled to controls: 0 for no effect and ±100 for the full control effect)
Summary of the method: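 Fluorescence (ex 405 nm; em 460 and 530 nm) was read 2 h after LiveBLAzer FRET substrate at RT. The preceding compound treatment of overnight-plated SBE-bla HEK293T cells lasted 5 h at 37 C.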

[3] = molecular target: Thyrotropin-releasing hormone receptor (Homo sapiens) (UniProt P34981); assay: qHTS assay to identify small molecule agonists of the thyrotropin-releasing hormone receptor (TRHR) signaling pathway (AID 1346891; calls by dose curve; also: series mostly up to about 58 µM; % is scaled to controls: 0 for no effect and ±100 for the full control effect)
Summary of the method: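 Agonist-mode intracellular calcium readout: kinetic fluorescence over 3 min at 1 s intervals after compound addition to TRHR-HEK293 cells (18 h seeded, 2 h dye-loaded at 37 C). Fifteen concentrations, triplicates.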

[4] = Human pregnane X receptor (PXR) small molecule agonists, qHTS cell viability counter screen (AID 1346977); also: potency is read from the fitted curve at half-maximal effect; nearly all actives have a fitted effect of over 50% in size
Summary of the method: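 Same-well viability read: CellTiter-Fluor added after 23 hr compound exposure, fluorescence measured 1 hr later. Cells were PXR-Luc HepG2 seeded at 2,000/well in 5% charcoal-stripped FBS medium, rested 5 hr before dosing at 37 C.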

[5] = Caspase-3/7 induction in HepG2 cells by small molecules, qHTS assay (AID 1346978); also: % is scaled to controls: 0 for no effect and ±100 for the full control effect; nearly all actives have a fitted effect of over 15% in size
Summary of the method: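 Wild-type HepG2 cells (2,000/well) were settled 5 h at 37 C, 5% CO2, then exposed to compounds in DMSO for 17 h. Caspase-3/7 activity was read by luminescence 30 min after adding Caspase-Glo 3/7 reagent at room temperature.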

[6] = Caspase-3/7 induction in CHO-K1 cells by small molecules, qHTS assay (AID 1346980); also: % is scaled to controls: 0 for no effect and ±100 for the full control effect; nearly all actives have a fitted effect of over 15% in size
Summary of the method: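 Wild-type cells were seeded at 1,500 per well and settled 5 hr at 37 C, 5% CO2, then exposed to DMSO-dissolved compounds for 17 hr. Caspase-Glo 3/7 reagent was added, and luminescence was read after 30min at room temperature.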

[7] = Caspase-3/7 induction in HepG2 cells by small molecules, qHTS cell viability counter screen (AID 1346981); also: potency is read from the fitted curve at half-maximal effect; nearly all actives have a fitted effect of over 30% in size
Summary of the method: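 In this quantitative HTS counter screen, compounds delivered in DMSO were left on unmodified HepG2 cells for 16 hr at 37 C. Viability was then determined fluorometrically with CellTiter-Fluor, in parallel with caspase-3/7 induction in the same wells.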

[8] = molecular target: Nuclear receptor subfamily 1 group I member 2 (Homo sapiens) (UniProt O75469); assay: Human pregnane X receptor (PXR) small molecule agonists, qHTS assay (AID 1346982); also: % is scaled to controls: 0 for no effect and ±100 for the full control effect; nearly all actives have a fitted effect of over 35% in size
Summary of the method: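 Reporter HepG2 cells expressing PXR-Luc are cultured in charcoal-stripped FBS (5%), treated with compounds for 24 hr at 37 C, and assayed by ONE-Glo luminescence after 30 min at room temperature.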

[9] = molecular target: Cytochrome P450 2D6 (Homo sapiens) (UniProt P10635); assay: Cytochrome P450 Family 2 Subfamily D Member 6 (CYP2D6) small molecule antagonists: luciferase reporter qHTS assay (AID 1671196); also: potency is read from the fitted curve at half-maximal effect; nearly all actives have a fitted effect of over 50% in size
Summary of the method: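 Test chemicals meet CYP2D6 plus proluciferin substrate (10 min, RT); NADPH regenerating solution then drives turnover for 1 h. Detection reagent halts the reaction; luminescence measured after 20 min.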

[10] = molecular target: Cytochrome P450 2C19 (Homo sapiens) (UniProt P33261); assay: Cytochrome P450 Family 2 Subfamily C Member 19 (CYP2C19) small molecule antagonists: luciferase reporter qHTS assay (AID 1671197); also: potency is read from the fitted curve at half-maximal effect; nearly all actives have a fitted effect of over 65% in size
Summary of the method: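 Light output is proportional to CYP2C19 activity: proluciferin substrate is converted to luciferin, then detected by a luciferin detection reagent that also stops the 1 h, 37C NADPH-driven reaction. Ketoconazole serves as positive control.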

[11] = molecular target: Cytochrome P450 1A2 (Homo sapiens) (UniProt P05177); assay: Cytochrome P450 Family 1 Subfamily A Member 2 (CYP1A2) small molecule antagonists: luciferase reporter qHTS assay (AID 1671199); also: potency is read from the fitted curve at half-maximal effect; nearly all actives have a fitted effect of over 50% in size
Summary of the method: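 Steps: enzyme-substrate mix dispensed; test compounds and furafylline control pinned in; 10 min room temperature; NADPH regeneration solution added, 1 h; reaction stopped with luciferin detection reagent; luminescence read after 20 min.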

[12] = molecular target: Nuclear receptor subfamily 1 group I member 2 (Rattus norvegicus) (UniProt Q9R1A7); assay: Rat pregnane X receptor (rPXR) activation by small molecules, qHTS assay (AID 1346983); details: rPXR luciferase reporter cells, One-Glo luminescence, 24 h; max activation: hits give high values; also: % is scaled to controls: 0 for no effect and ±100 for the full control effect; nearly all actives have a fitted effect of over 20% in size
Summary of the method: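 Cell-based rPXR luciferase reporter assay, 2,000 cells per well, rested 5hr at 37 C before compound addition in DMSO, then 24 hr at 37 C. One-Glo reagent was added and luminescence read after 30 min at room temperature.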

[13] = molecular target: Nuclear receptor subfamily 1 group I member 2 (Homo sapiens) (UniProt O75469); assay: CYP3A4 induction through human pregnane X receptor (PXR) by small molecules, qHTS assay (AID 1346984); also: % is scaled to controls: 0 for no effect and ±100 for the full control effect; nearly all actives have a fitted effect of over 40% in size
Summary of the method: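 Induction measured in HepG2-based DPX-2 cells co-expressing human PXR and a CYP3A4 promoter-driven luciferase. After a 24-hour compound exposure, cells received CYP3A4 luciferin substrate at 3uM final for 3 hours, and light output was then recorded.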

[14] = molecular target: Nuclear receptor subfamily 1 group I member 2 (Homo sapiens) (UniProt O75469); assay: Human pregnane X receptor (PXR) activation by small molecules, qHTS assay (AID 1346985); also: % is scaled to controls: 0 for no effect and ±100 for the full control effect; nearly all actives have a fitted effect of over 40% in size
Summary of the method: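 DPX-2 cells (HepG2 co-transfected with a PXR response element and a CYP3A4-promoter luciferase construct) were seeded at 2,000 per well, rested 5 hr at 37C, then exposed to DMSO-dissolved compounds for 24 hr. Activation was read as luciferase luminescence.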

Chain of Nuclear receptor subfamily 1 group I member 2 (Rattus norvegicus) (Q9R1A7 whole entry, looked up): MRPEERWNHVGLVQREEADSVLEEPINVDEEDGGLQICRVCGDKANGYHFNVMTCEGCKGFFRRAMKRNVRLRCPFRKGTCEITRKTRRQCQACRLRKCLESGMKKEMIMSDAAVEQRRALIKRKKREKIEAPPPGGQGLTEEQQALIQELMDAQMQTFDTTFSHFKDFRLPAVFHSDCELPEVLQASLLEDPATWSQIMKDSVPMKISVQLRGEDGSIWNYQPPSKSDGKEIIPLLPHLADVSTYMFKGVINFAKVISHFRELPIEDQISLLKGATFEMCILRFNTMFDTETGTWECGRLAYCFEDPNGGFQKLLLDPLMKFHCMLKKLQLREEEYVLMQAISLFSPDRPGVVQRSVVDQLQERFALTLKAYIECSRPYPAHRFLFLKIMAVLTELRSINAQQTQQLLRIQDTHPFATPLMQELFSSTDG
Chain of Cytochrome P450 2D6 (Homo sapiens) (P10635 whole entry, looked up): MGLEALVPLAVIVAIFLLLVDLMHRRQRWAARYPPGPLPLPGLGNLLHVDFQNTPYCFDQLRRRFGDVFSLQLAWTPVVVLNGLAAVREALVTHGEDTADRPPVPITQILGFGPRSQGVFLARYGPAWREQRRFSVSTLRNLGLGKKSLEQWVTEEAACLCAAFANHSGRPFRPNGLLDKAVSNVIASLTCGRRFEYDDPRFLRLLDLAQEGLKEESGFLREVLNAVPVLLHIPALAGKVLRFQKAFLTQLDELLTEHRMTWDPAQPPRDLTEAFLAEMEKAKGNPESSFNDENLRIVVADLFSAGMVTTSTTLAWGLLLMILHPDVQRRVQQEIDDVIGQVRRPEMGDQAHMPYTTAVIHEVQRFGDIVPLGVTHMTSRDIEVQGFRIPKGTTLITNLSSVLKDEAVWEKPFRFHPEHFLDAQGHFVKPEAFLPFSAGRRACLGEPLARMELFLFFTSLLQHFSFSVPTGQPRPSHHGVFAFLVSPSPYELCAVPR
Chain of Nuclear receptor subfamily 1 group I member 2 (Homo sapiens) (O75469 whole entry, looked up): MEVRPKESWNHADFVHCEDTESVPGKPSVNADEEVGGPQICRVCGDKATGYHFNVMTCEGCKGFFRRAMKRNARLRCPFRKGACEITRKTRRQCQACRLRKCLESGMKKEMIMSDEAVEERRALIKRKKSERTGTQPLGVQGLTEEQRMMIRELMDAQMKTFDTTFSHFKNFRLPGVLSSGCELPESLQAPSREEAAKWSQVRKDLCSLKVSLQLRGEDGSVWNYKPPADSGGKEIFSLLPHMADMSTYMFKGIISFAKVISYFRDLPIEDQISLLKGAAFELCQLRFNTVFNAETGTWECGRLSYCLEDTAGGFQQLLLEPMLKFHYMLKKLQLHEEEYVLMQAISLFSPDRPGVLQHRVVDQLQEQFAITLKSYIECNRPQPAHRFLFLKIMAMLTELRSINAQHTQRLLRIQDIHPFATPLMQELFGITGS
Chain of Cytochrome P450 2C19 (Homo sapiens) (P33261 whole entry, looked up): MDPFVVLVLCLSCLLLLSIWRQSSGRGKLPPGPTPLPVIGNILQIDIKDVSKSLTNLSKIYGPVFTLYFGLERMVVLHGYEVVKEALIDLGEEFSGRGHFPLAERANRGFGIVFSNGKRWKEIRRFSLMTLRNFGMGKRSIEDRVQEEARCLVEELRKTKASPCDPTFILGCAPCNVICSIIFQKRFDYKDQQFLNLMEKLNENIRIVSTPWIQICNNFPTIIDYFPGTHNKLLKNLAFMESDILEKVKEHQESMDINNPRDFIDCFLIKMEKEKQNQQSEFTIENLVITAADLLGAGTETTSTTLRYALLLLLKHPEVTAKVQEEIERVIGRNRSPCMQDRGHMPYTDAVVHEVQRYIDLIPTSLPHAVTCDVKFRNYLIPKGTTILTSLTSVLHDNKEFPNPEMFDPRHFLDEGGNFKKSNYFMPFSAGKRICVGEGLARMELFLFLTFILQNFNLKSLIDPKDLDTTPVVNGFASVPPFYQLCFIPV
Chain of Cytochrome P450 1A2 (Homo sapiens) (P05177 whole entry, looked up): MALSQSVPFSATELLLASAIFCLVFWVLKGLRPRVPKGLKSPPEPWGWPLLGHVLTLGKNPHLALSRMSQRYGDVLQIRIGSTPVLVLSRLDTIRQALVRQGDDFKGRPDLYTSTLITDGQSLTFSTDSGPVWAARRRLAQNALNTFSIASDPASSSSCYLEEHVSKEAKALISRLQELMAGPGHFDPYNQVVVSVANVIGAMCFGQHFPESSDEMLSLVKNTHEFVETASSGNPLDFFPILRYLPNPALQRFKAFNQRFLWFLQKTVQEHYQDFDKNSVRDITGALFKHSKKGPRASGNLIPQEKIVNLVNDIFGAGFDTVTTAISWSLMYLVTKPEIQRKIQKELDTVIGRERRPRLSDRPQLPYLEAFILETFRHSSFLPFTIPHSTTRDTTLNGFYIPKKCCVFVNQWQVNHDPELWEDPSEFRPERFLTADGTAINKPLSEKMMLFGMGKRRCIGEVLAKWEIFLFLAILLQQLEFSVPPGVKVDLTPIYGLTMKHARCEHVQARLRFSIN
Chain of Thyrotropin-releasing hormone receptor (Homo sapiens) (P34981 whole entry, looked up): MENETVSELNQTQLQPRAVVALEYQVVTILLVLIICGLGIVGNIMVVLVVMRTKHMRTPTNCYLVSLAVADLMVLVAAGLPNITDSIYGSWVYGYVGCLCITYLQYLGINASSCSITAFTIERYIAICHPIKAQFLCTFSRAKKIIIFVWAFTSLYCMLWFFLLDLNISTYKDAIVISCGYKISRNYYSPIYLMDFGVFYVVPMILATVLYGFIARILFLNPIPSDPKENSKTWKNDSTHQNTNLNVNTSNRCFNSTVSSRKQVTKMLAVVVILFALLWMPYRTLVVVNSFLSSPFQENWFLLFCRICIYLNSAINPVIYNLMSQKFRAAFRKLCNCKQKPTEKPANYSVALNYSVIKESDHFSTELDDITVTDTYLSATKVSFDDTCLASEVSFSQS

O=C1C=CC(=O)N1c1cccc(N2C(=O)C=CC2=O)c1
active: Potency [1] 54.9 µM | Potency [4] 61.1 µM | Potency [7] 61.1 µM | Potency [9] 71 µM | Potency [10] 7.1 µM | Potency [11] 15.9 µM
inactive: outcome [2] | Potency [3] | Potency [5] | Potency [6] | Potency [8]

CC(C)(COP(=O)(O)OP(=O)(O)OC[C@H]1O[C@@H](n2cnc3c(N)ncnc32)[C@H](O)[C@@H]1OP(=O)(O)O)C(O)C(=O)NCCC(=O)NCCS (some centres undefined)
inactive: max activation [12] 0.513% | Potency [13] | Potency [14]

NC[C@@H]1CC[C@@H](N)[C@@H](O[C@H]2[C@H](O)[C@@H](O[C@H]3O[C@H](CO)[C@@H](O)[C@H](N)[C@H]3O)[C@H](N)C[C@@H]2N)O1
inactive: max activation [12] -0.783% | Potency [13] | Potency [14]

C[N+](C)(C)CCOP(=O)(O)OP(=O)([O-])OC[C@H]1O[C@@H](n2ccc(N)nc2=O)[C@H](O)[C@@H]1O
inactive: max activation [12] -1.05% | Potency [13] | Potency [14]

C=C1C(=C/C=C2\CCC[C@]3(C)[C@@H]([C@H](C)CCCC(C)C)CC[C@@H]23)C[C@@H](O)C[C@@H]1O
inactive: max activation [12] -2.56% | Potency [13] | Potency [14]

O=C(O)c1cc(O)c2c(c1)[C@H]([C@H]1c3cc(C(=O)O)cc(O)c3C(=O)c3c(O[C@@H]4O[C@H](CO)[C@@H](O)[C@H](O)[C@H]4O)cccc31)c1cccc(O[C@@H]3O[C@H](CO)[C@@H](O)[C@H](O)[C@H]3O)c1C2=O
inactive: max activation [12] -0.0362% | Potency [13] | Potency [14]

CN=C(N)NCCC[C@H](N)C(=O)O
inactive: max activation [12] -7.28% | Potency [13] | Potency [14]

CC1CCCC(C)N1NC(=O)c1ccc(Cl)c(S(N)(=O)=O)c1 (centres undefined)
inactive: max activation [12] -4.09% | Potency [13] | Potency [14]

O=C(O)CCCC/C=C(\c1ccccc1)c1cccnc1
inactive: max activation [12] -2.2% | Potency [13] | Potency [14]

COc1ccc(/C=N/NC(=O)c2ccncc2)c(C(=O)O)c1OC
inactive: max activation [12] -2.1% | Potency [13] | Potency [14]

C[Se]CC[C@H](N)C(=O)O
inactive: max activation [12] -6.85% | Potency [13] | Potency [14]

CCCCCCCCCC(=O)NO
inactive: max activation [12] -0.53% | Potency [13] | Potency [14]

CC1(C)C[C@@H]1C(=O)N/C(=C\CCCCSC[C@H](N)C(=O)O)C(=O)O
inactive: max activation [12] -4.56% and -1.17% | Potency [13] | Potency [14]

NC[C@H]1O[C@H](O[C@H]2[C@H](O)[C@@H](O[C@H]3O[C@H](CO)[C@@H](O)[C@H](N)[C@H]3O)[C@H](N)C[C@@H]2N)[C@H](N)C[C@@H]1O
inactive: max activation [12] 7.07% | Potency [13] | Potency [14]

CO[C@H]1C[C@H](O[C@H]2[C@H](C)[C@@H](O[C@@H]3O[C@H](C)C[C@H](N(C)C)[C@H]3O)[C@@H](C)C[C@]3(CO3)C(=O)[C@H](C)[C@@H](O)[C@@H](C)[C@@H](C)OC(=O)[C@@H]2C)O[C@@H](C)[C@@H]1O
inactive: max activation [12] 3.2% | Potency [13] | Potency [14]

N#Cc1c(N(CC(=O)O)CC(=O)O)sc(C(=O)O)c1CC(=O)O
inactive: max activation [12] -5.61% | Potency [13] | Potency [14]

C/C(=C\C(=O)OCCCCCCCCC(=O)O)C[C@@H]1OC[C@H](C[C@@H]2O[C@H]2[C@@H](C)[C@H](C)O)[C@@H](O)[C@H]1O
inactive: max activation [12] -5.5% | Potency [13] | Potency [14]

CC(=NCc1ccccc1)c1ccccc1O
inactive: max activation [12] -4.51% | Potency [13] | Potency [14]

CN1[C@@H](CC(=O)c2ccccc2)CCC[C@H]1C[C@H](O)c1ccccc1
inactive: max activation [12] 4.75% | Potency [13]
